Results reported in PubChem BioAssay (NCATS).
Records with an inconclusive call do not appear. A call without a number means that no potency is given here. Values without a mark were called inactive. The source made the active and inactive calls. Calls follow the shape of the dose curve; as a rule, active = well fitted inhibition curve with a large enough effect; inconclusive = small, poorly fitted or top-dose-only effect; inactive = flat fitted curve, though single readings scatter.

Assay: P-glycoprotein substrates identified in KB-8-5-11 adenocarcinoma cell line, qHTS therapeutic library screen (AID 1346987); also: nearly all actives have a fitted effect of over 65% in size
Settings: KB-8-5-11 (P-gp overexpressing) viability, CellTiter-Glo, 72 h; series mostly up to 44.5 µM
Method in brief: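 Steps: plate 500 KB-8-5-11 cells/well in DMEM + 10% FCS (colchicine removed); pin compounds in dose-response; incubate 72 h, 37 degree C, 5% CO2; add CellTiter-Glo, 5 min; read luminescence.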
Potency is read from the fitted curve at half-maximal effect.

Question: With COc1ccc(-c2ccc3c(N4CCOCC4)nc(N4CC(C)OC(C)C4)nc3n2)cc1CO (centres undefined) as the compound, how does the Potency read?
Answer: 0.651 µM (active)

Question: For C=C(C)C1CCC2(C(=O)O)CCC3(C(=O)O)C(CCC4C5(C)CCC(O)C(C)(C(=O)O)C5CCC43C)C12 (centres undefined), which Potency is on record?
Answer: inactive

Question: Which Potency does the source give for CC1CCC2(C(=O)O)CCC3(C)C(=CCC4C5(C)CCC(O)C(C)(CO)C5CCC43C)C2C1(C)O (centres undefined) here?
Answer: inactive

Question: Which Potency does the source give for CO[C@H]1C[C@@H]2CC[C@@H](C)[C@@](O)(O2)C(=O)C(=O)N2CCCC[C@H]2C(=O)O[C@H]([C@H](C)C[C@@H]2CC[C@@H](OP(C)(C)=O)[C@H](OC)C2)CC(=O)[C@H](C)/C=C(\C)[C@@H](O)[C@@H](OC)C(=O)[C@H](C)C[C@H](C)/C=C/C=C/C=C/1C here?
Answer: inactive

Question: Which Potency does the source give for CC(C)(C)c1ccc(S(=O)(=O)NCc2ccc(C(=O)Nc3cccnc3)cc2)cc1 here?
Answer: 1.16 µM (active)

Question: Which Potency does the source give for COC(=O)c1ccc(OC(CO)C(O)c2ccc(O)c(OC)c2)c(OC)c1 (centres undefined) here?
Answer: inactive

Question: For Nc1nc2c(c(N3CCNCC3)n1)CCC1=C2[C@@H]2CCCC[C@@H]2O1, which Potency is on record?
Answer: inactive

Question: For CC(=O)O[C@H]1CC[C@H](C)[C@@]2(C)[C@H](OC(C)=O)c3c(C)coc3C(=O)[C@H]12, which Potency is on record?
Answer: inactive

Question: For O=[N+]([O-])c1cn2c(n1)OCC(OCc1ccc(OC(F)(F)F)cc1)C2 (centres undefined), which Potency is on record?
Answer: inactive

Question: With CN1C2CCC1CC(OC(=O)[C@H](CO)c1ccccc1)C2 (some centres undefined) as the compound, how does the Potency read?
Answer: inactive

Question: Which Potency does the source give for O=C(NCc1ccccn1)Nc1nnc(-c2ccco2)o1 here?
Answer: inactive

Question: With COc1c/c(=C2\C=c3ccccc3=N2)[nH]/c1=C\c1[nH]c(C)cc1C as the compound, how does the Potency read?
Answer: 1.16 µM (active)

Question: Which activity change, negative = cytotoxicity does the source give for C[C@@H]1O[C@@H](O[C@H]2[C@H](OC(=O)[C@]34CCC(C)(C)C[C@H]3C3=CCC5[C@@]6(C)C[C@H](O)[C@H](O[C@@H]7O[C@H](CO)[C@@H](O)[C@H](O)[C@H]7O)[C@@](C)(CO)C6[C@H](O)C[C@@]5(C)[C@]3(C)C[C@H]4O)OC[C@H](O)[C@@H]2O)[C@H](O)[C@H](O)[C@H]1O[C@@H]1OC[C@@H](O)[C@H](O[C@H]2OC[C@](O)(CO)[C@H]2O)[C@H]1O (some centres undefined) here?
Answer: 4.28% [at 9.29 µM]

Question: For C/C=C/c1ccc2c(c1)[C@@H](C)[C@H](c1ccc(O)cc1)O2, which Potency is on record?
Answer: inactive

Question: For COc1ccc(C(=O)C2CCN(CC(=O)N(Cc3nc4c(c(=O)[nH]3)COCC4)CC3CC3)CC2)cc1, which Potency is on record?
Answer: inactive

Question: With CCCCOC(=O)NC(=O)C1c2ccccc2Oc2ccccc21 as the compound, how does the Potency read?
Answer: inactive

Question: For C[C@H]1Oc2cc(cnc2N)-c2c(nn(C)c2C#N)CN(C)C(=O)c2ccc(F)cc21, which Potency is on record?
Answer: inactive

Question: For COc1ccc([C@H]2CNC(=O)C2)cc1OC1CCCC1, which Potency is on record?
Answer: inactive

Question: With C=CC1(C)C=C2C(=O)OC(=O)C3=C(CCCC3(C)C)C2(O)CC1 (centres undefined) as the compound, how does the Potency read?
Answer: inactive

Question: With C=C(C)C1CC[C@]2(C(=O)O)CC[C@]3(C(=O)O)[C@H](CCC4[C@@]5(C)CC[C@H](O)C(C)(C)C5CC[C@]43C)C12 (some centres undefined) as the compound, how does the Potency read?
Answer: inactive

Question: Which Potency does the source give for CCc1ccc(Cc2ccc3c(c2)[C@]2(OC3)O[C@H](CO)[C@@H](O)[C@H](O)[C@H]2O)cc1 here?
Answer: inactive

Question: With CCOCCn1nc(CC)c2nc(N3CCC(C(=O)O)CC3)nc(Nc3cc(C)ccn3)c21 as the compound, how does the Potency read?
Answer: inactive

Question: With CO[C@H]1/C=C\O[C@@]2(C)Oc3c(C)c(O)c4c(O)c(c5c(nc6cc(C)ccn65)c4c3C2=O)NC(=O)/C(C)=C\C=C/[C@H](C)[C@H](O)[C@@H](C)[C@@H](O)[C@@H](C)[C@H](OC(C)=O)[C@@H]1C as the compound, how does the Potency read?
Answer: inactive

Question: Which Potency does the source give for O=S(=O)(c1ccccc1)c1cnc2c(N3CCNCC3)cccc2c1 here?
Answer: inactive

Question: For CCNCc1nc2c(N)nc3ccccc3c2n1CC(C)(C)O, which Potency is on record?
Answer: inactive

Question: With CC1CC2OC3(OC2C(C)(C)O)C1C1(C)CCC24CC25CCC(O[C@@H]2OC[C@@H](O)[C@H](O)[C@H]2O)C(C)(C)C5CC=C4C1(C)C3O (some centres undefined) as the compound, how does the Potency read?
Answer: inactive

Question: Which Potency does the source give for COC(=O)C[C@H]1C(C)(C)[C@H](OC(=O)C(C)C)[C@@]2(O)C(=O)[C@]1(C)C1CC[C@]3(C)C(CC(=O)O[C@H]3c3ccoc3)[C@]13O[C@@H]32 (some centres undefined) here?
Answer: inactive

Question: With COC(=O)C1=CO[C@@H](O[C@@H]2O[C@H](CO)[C@@H](O)[C@H](O)[C@H]2O)[C@@H]2[C@@](C)(O)[C@@H](OC(=O)/C=C/c3ccc(O)cc3)C[C@]12O as the compound, how does the Potency read?
Answer: inactive

Question: With COc1ccc(/C=C/C(=O)O[C@@H]2[C@@H](O)[C@@H](O)[C@H](O[C@@H]3C=C(CO)[C@H]4[C@H](O[C@@H]5O[C@H](CO)[C@@H](O)[C@H](O)[C@H]5O)OC=C[C@H]43)O[C@H]2C)cc1O as the compound, how does the Potency read?
Answer: inactive
